This passage reports outcome and AC50 results from PubChem BioAssay (EPA / NIEHS).

Where “and” joins values, the source holds several entries; their conditions need not be identical. Identical values can stand only once. Inconclusive results are not listed. Some structures have more than one record in an assay (separate samples or runs), and their calls can disagree. Calls of active or inactive are those of the source. Rule for the calls, unless noted: active = hit-call score of the fitted dose curve at least 0.9, where 1 is the maximum; inactive = score below 0.9.

Experiment [1] addresses human Thyroid Receptor alpha (THRa1), THRA (gene 7067) (UniProt P10827). Put plainly: ATG_THRa1_TRANS: Attagene TRANS-FACTORIAL HepG2 Assay for human Thyroid Receptor alpha (THRa1) (AID 2283014; active = hit-call score of the fitted dose curve at least 0.9, where 1 is the maximum). In short, it runs like this:
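Measured here is mRNA from a GAL4-UAS reporter in transfected HepG2 cells carrying a Gal4-fused receptor, 24 h post-dose. DMSO served as negative control and baseline.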

Read-out in experiment [2]: E-selectin (Homo sapiens) (UniProt P16581)
The experiment in a line: BSK_3C_Eselectin: BioMAP Diversity Plus: 3C Assay for Eselectin Biomarker Activity (AID 2283015).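 For outcome: cell surface E-selectin protein quantified by ELISA 24 h after dosing.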 Particulars: primary human endothelial cells (HUVEC); actives raise or lower the signal. In short, it runs like this:
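Endpoint derived by bidirectional fitting against DMSO vehicle; signal is ELISA-detected E-selectin from primary HUVEC at 24 h post-dosing, with parallel SRB staining (0.1% SRB, 560 nm) flagging cytotoxicity.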

Read-out in experiment [3]: Interleukin-1 alpha (IL1a), IL1A (gene 3552)
The experiment in a line: BSK_BE3C_IL1a: BioMAP Diversity Plus: BE3C Assay for Interleukin-1 alpha (IL1a) Biomarker Activity (AID 2283016). The conditions noted are these: primary human bronchial epithelial cells; actives raise or lower the signal. The method, boiled down: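 ELISA read-out of IL-1a from human lung bronchial epithelial primary cells, 24 h post-dose. Gain or loss of signal fitted relative to DMSO negative control.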

Read-out in experiment [4]: Monocyte Chemoattractant Protein-1 (MCP1), CCL2 (gene 6347)
Put plainly: BSK_3C_MCP1: BioMAP Diversity Plus: 3C Assay for Monocyte Chemoattractant Protein-1 (MCP1) Biomarker Activity (AID 2283017). Particulars: primary human endothelial cells (HUVEC); actives raise or lower the signal. The method, boiled down:
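Using human vascular primary endothelium, researchers measured MCP-1 by ELISA 24 h after treatment, with DMSO serving as negative control for bidirectional fitting.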

Read-out in experiment [5]: Monocyte Chemoattractant Protein-1 (MCP1), CCL2 (gene 6347)
The experiment in a line: BSK_4H_MCP1: BioMAP Diversity Plus: 4H Assay for Monocyte Chemoattractant Protein-1 (MCP1) Biomarker Activity (AID 2283018). The conditions noted are these: primary human endothelial cells (HUVEC); actives raise or lower the signal. In short, it runs like this: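 HUVEC primary cells, 24 h post-dose, MCP-1 by ELISA. Gain or loss of signal fitted bidirectionally vs DMSO baseline. Cytotoxicity: SRB stain (0.1% after 10% TCA fixation), read 560 nm, parallel cultures.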

Read-out in experiment [6]: Human Leukocyte Antigen - DR isotype (HLADR), HLA-DRA (gene 3122)
The experiment in a line: BSK_3C_HLADR: BioMAP Diversity Plus: 3C Assay for Human Leukocyte Antigen - DR isotype (HLADR) Biomarker Activity (AID 2283019).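 For outcome: ELISA of cell-surface HLA-DR on HUVEC 24 h after dosing.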 The conditions noted are these: primary human endothelial cells (HUVEC); actives raise or lower the signal. The method, boiled down: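 Compound added to primary HUVEC cultures, 24 h incubation, then HLA-DR determined by ELISA; endpoint derived by bidirectional fitting relative to DMSO negative control.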

Read-out in experiment [7]: Interleukin-8 (IL8), CXCL8 (gene 3576)
The experiment in a line: BSK_3C_IL8: BioMAP Diversity Plus: 3C Assay for Interleukin-8 (IL8) Biomarker Activity (AID 2283020). The conditions noted are these: primary human endothelial cells (HUVEC); actives raise or lower the signal. The method, boiled down: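 HUVEC, 3C stimulation; 24 h compound exposure; IL-8 read by ELISA; gain or loss of signal fitted relative to DMSO control.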

Read-out in experiment [8]: Monokine induced gamma interferon (MIG), CXCL9 (gene 4283)
Put plainly: BSK_3C_MIG: BioMAP Diversity Plus: 3C Assay for Monokine induced gamma interferon (MIG) Biomarker Activity (AID 2283021).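 For AC50: MIG protein level measured by immunoassay in the treated endothelial cultures.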 The conditions noted are these: primary human endothelial cells (HUVEC); actives raise or lower the signal. The method, boiled down:
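HUVEC, 3C system; 24 h chemical exposure; MIG by ELISA; bidirectional fit vs DMSO baseline.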

Experiment [9] addresses human Vitamin D Receptor (VDR), VDR (gene 7421) (UniProt P11473). The experiment in a line: ATG_VDR_TRANS: Attagene TRANS-FACTORIAL HepG2 Assay for human Vitamin D Receptor (VDR) (AID 2283022; active = hit-call score of the fitted dose curve at least 0.9, where 1 is the maximum). In short, it runs like this:
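Multiplexed TRANS reporter in HepG2; 24 h treatment; reporter mRNA by RT-PCR plus capillary electrophoresis; upregulation scored relative to DMSO.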

The nature of experiment [10]: BSK_3C_SRB: Viability Assessment in the BioMAP Diversity Plus: 3C Assay (AID 2283023).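 Note: fitted both ways against DMSO so a hit may be signal rise or drop.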 Particulars: primary human endothelial cells (HUVEC). The method, boiled down:
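Overt cytotoxicity is gauged in parallel confluent HUVEC cultures by SRB total-protein staining at the time of biomarker measurement, 24 h after dosing. Gain or loss of signal is fitted versus DMSO.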

Read-out in experiment [11]: Matrix Metallopeptidase 1 (MMP1), MMP1 (gene 4312)
The experiment in a line: BSK_BE3C_MMP1: BioMAP Diversity Plus: BE3C Assay for Matrix Metallopeptidase 1 (MMP1) Biomarker Activity (AID 2283024). Particulars: primary human bronchial epithelial cells; actives raise or lower the signal. The method, boiled down:
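ELISA read-out of MMP1 in human lung bronchial epithelial primary cultures, 24 h post-dose; bidirectional curve fit vs DMSO baseline, gain or loss of signal scored.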

Read-out in experiment [12]: Pselectin, SELP (gene 6403)
Put plainly: BSK_4H_Pselectin: BioMAP Diversity Plus: 4H Assay for Pselectin Biomarker Activity (AID 2283026). Particulars: primary human endothelial cells (HUVEC); actives raise or lower the signal. The method, boiled down:
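HUVEC, 24 h chemical exposure; P-selectin read by ELISA. Bidirectional curve fit vs DMSO baseline; gain or loss of signal scored.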

The nature of experiment [13]: BSK_4H_SRB: Viability Assessment in the BioMAP Diversity Plus: 4H Assay (AID 2283027).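 For AC50: curves fitted both ways versus DMSO so AC50 may be loss or gain.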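 Note: cells exposed to compound for 24 h before staining.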 The conditions noted are these: primary human endothelial cells (HUVEC). The method, boiled down: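 Cytotoxicity readout: sulforhodamine B (0.1%) staining of total protein after 10% TCA fixation, measured at 560 nm in human umbilical vein endothelium at 24 h. DMSO set the baseline; fitting was bidirectional.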

The nature of experiment [14]: BSK_BE3C_SRB: Viability Assessment in the BioMAP Diversity Plus: BE3C Assay (AID 2283028).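 For AC50: fitted both ways so AC50 may mark signal gain or loss versus DMSO.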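 Note: measured 24 h after chemical dosing.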 Particulars: primary human bronchial epithelial cells. The method, boiled down:
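SRB total-protein staining (0.1%, after TCA fixation) of chemically dosed human bronchial epithelial primary cells at 24 h; DMSO serves as the negative control for bidirectional curve fitting.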

Read-out in experiment [15]: Urokinase-type plasminogen activator receptor (uPAR), PLAUR (gene 5329)
Put plainly: BSK_4H_uPAR: BioMAP Diversity Plus: 4H Assay for Urokinase-type plasminogen activator receptor (uPAR) Biomarker Activity (AID 2283030). The conditions noted are these: primary human endothelial cells (HUVEC); actives raise or lower the signal. The method, boiled down: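 Endpoint derived via bidirectional curve fitting against DMSO baseline; readout was ELISA detection of uPAR on umbilical vein endothelial cells at 24 h post-treatment, with SRB-stained parallel cultures assessing cytotoxicity.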

Read-out in experiment [16]: Vascular endothelial growth factor receptor 2 (Homo sapiens) (UniProt P35968)
Put plainly: BSK_4H_VEGFRII: BioMAP Diversity Plus: 4H Assay for Vascular endothelial growth factor receptor 2 (VEGFR2) Biomarker Activity (AID 2283031). The conditions noted are these: primary human endothelial cells (HUVEC); actives raise or lower the signal. In short, it runs like this:
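In this multiplexed HUVEC system, biomarker ELISA was performed after 24 h chemical exposure. Parallel SRB staining (TCA fixation, 560 nm) tracked cytotoxicity; DMSO served as baseline.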

Read-out in experiment [17]: Human Leukocyte Antigen - DR isotype (HLADR), HLA-DRA (gene 3122)
The experiment in a line: BSK_BE3C_HLADR: BioMAP Diversity Plus: BE3C Assay for Human Leukocyte Antigen - DR isotype (HLADR) Biomarker Activity (AID 2283032). Particulars: primary human bronchial epithelial cells; actives raise or lower the signal. In short, it runs like this:
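Primary human bronchial epithelial cells (BE3C); 24 h chemical exposure; HLA-DR by ELISA; bidirectional curve fit vs DMSO baseline.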

Read-out in experiment [18]: Vascular cell adhesion molecule 1 (VCAM1), VCAM1 (gene 7412)
Put plainly: BSK_4H_VCAM1: BioMAP Diversity Plus: 4H Assay for Vascular cell adhesion molecule 1 (VCAM1) Biomarker Activity (AID 2283033).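 For outcome: cell-surface VCAM-1 protein measured by ELISA.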 Particulars: primary human endothelial cells (HUVEC); actives raise or lower the signal. The method, boiled down:
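HUVEC, 24 h post-dose; VCAM-1 by ELISA. Bidirectional curve fit vs DMSO baseline. Parallel SRB total-protein stain (0.1% SRB after 10% TCA fixation, 560 nm) for cytotoxicity.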

Sequence of human Thyroid Receptor alpha (THRa1), THRA (gene 7067) (P10827 whole entry, looked up, the tested form may be a part): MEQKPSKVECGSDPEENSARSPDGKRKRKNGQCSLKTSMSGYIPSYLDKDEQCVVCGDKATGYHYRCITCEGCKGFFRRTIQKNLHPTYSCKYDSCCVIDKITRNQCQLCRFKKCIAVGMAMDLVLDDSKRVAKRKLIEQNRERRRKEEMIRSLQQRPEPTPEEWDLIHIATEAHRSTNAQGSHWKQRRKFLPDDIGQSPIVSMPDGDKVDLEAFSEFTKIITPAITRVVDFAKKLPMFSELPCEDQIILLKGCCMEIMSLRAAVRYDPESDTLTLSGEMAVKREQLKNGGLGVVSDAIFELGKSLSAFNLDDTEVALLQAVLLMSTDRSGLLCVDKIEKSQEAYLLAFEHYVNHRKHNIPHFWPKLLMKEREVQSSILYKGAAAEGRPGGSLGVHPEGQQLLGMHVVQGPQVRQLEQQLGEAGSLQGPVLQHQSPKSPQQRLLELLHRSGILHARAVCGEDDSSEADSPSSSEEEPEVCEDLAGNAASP
Sequence of human Vitamin D Receptor (VDR), VDR (gene 7421) (P11473 whole entry, looked up): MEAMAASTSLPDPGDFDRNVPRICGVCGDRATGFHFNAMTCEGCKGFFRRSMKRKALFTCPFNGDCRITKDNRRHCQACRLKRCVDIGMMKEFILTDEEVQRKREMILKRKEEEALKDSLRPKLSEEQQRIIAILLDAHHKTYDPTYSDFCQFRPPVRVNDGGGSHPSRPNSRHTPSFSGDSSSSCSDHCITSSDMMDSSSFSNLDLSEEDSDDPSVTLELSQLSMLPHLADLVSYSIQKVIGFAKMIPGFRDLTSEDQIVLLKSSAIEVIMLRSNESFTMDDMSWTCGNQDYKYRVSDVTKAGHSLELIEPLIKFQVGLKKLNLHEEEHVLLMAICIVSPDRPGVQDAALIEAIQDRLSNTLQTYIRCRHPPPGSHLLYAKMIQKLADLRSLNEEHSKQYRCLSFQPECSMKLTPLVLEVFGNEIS
Sequence of E-selectin (Homo sapiens) (P16581 whole entry, looked up): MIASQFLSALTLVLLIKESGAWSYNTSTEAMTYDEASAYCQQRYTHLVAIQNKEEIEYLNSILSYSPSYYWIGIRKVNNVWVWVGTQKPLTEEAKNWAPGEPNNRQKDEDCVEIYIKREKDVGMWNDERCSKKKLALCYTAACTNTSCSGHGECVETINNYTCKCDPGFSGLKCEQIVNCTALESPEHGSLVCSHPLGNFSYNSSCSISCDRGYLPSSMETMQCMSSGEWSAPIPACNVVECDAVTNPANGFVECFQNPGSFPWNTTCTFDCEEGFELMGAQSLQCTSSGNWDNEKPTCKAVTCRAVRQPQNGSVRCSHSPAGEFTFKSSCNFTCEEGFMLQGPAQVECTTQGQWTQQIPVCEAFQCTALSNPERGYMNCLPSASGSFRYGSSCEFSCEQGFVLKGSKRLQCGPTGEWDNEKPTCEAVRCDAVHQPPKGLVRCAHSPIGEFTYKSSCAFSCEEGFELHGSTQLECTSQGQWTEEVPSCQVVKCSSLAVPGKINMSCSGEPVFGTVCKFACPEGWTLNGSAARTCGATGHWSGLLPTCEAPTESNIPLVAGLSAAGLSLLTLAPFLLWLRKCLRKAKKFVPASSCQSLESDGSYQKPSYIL

Take `COc1cc(C)ccc1C(C)C`: in [1], the outcome was inactive.

In the case of `COC(=O)C1=C(C)NC(C)=C(C(=O)OCC(C)C)C1c1ccccc1[N+](=O)[O-]` (configuration not stated), the compound was classed as inactive in experiment [1].

On to `S=C(NC1CCCCC1)NC1CCCCC1`, for which the call in [1], in experiment [2], in experiment [3], in experiment [4], in [5] and in experiment [6] was inactive. The outcome in experiment [7], in experiment [8], in experiment [9], in experiment [10], in experiment [11] and in [12] was inactive. Besides, the outcome in [13], in experiment [14], in experiment [15], in experiment [16], in experiment [17] and in experiment [18] was inactive.

`COC(=O)c1ccc2cc(C(=O)OC)ccc2c1`: the result in [1] was inactive.

As for `CCCCCCCC[N+](C)(CCCCCCCC)CCCCCCCC`, the compound was classed as inactive in experiment [1].

For the compound `CC(C)CC(O)Cc1ccccc1` (configuration not stated), in [1], the outcome was inactive.

In the case of `O=c1[nH]nc(-c2ccc([N+](=O)[O-])o2)o1`, the outcome in experiment [1] was inactive.

Regarding `NC(=O)OCC(COC(N)=O)c1ccccc1`, in experiment [1], the compound was called inactive.

Consider `CCCCCCOC(=O)C(C)CC` (configuration not stated), for which the outcome in experiment [1] was inactive.

`COc1ccc(NC(C)=O)cc1N`: the compound was called inactive in experiment [1].

Consider `c1cc(N(CC2CO2)CC2CO2)ccc1OCC1CO1` (configuration not stated), for which the call in [1] was inactive.

As for `C=C(C)c1cccc(C(C)(C)N=C=O)c1`, the compound was called inactive in [1] and in [9].

In the case of `c1cc(C(c2ccc(OCC3CO3)cc2)C(c2ccc(OCC3CO3)cc2)c2ccc(OCC3CO3)cc2)ccc1OCC1CO1` (configuration not stated), the result in [1] and in experiment [9] was inactive.

Take `FC(F)=C(F)OC(F)(F)C(F)(F)C(F)(F)F`: in [9], the compound was called inactive.

On to `OC1CCCC1`, for which the result in experiment [1] and in experiment [9] was inactive.

In the case of `CCC(C)(C)C1CCCCC1OC(C)=O` (configuration not stated), in experiment [9], the outcome was inactive.

In the case of `CC(=O)OCC(C)OC(C)=O` (configuration not stated), the compound was called inactive in experiment [9].

With `Cc1ccc([N+](=O)[O-])cc1S(=O)(=O)O`, in [9], the outcome was inactive.

For the compound `CCCCC(CC)CCC(CC(C)C)OS(=O)(=O)O` (configuration not stated), the outcome in experiment [9] was inactive.

With `CCCNC(=O)NS(=O)(=O)c1ccc(Cl)cc1`, in [9], the compound was called inactive.

Turning to `C=CC(=O)OCCOC1C2CCC1C1CC=CC12` (configuration not stated), the result in [9] was inactive.

Regarding `CC(C)=CCC/C(C)=C\C#N`, in [9], the result was inactive.

With `O=C(Oc1ccccc1)c1ccc2ccccc2c1O`, the call in experiment [9] was inactive.

Consider `CCOC(=O)c1ccccc1C(=C1C=C(Br)C(=O)C(Br)=C1)c1cc(Br)c(O)c(Br)c1`, for which the AC50 in experiment [2] was 21 µM (active) and 19.9 µM (active); in experiment [3], 4.38 µM (active) and 4.46 µM (active); in [4] it was 21.6 µM (active) and 20.9 µM (active); in experiment [5] it was 15.5 µM (active) and 13.5 µM (active); in experiment [6], 19.5 µM (active) and 16 µM (active); in [7] it was 20.2 µM (active) and 21.7 µM (active). Besides, the AC50 is 23.6 µM (active) and 21.7 µM (active) in experiment [8]; 21.7 µM (active) and 23.7 µM (active) in [10]; 21.9 µM (active) and 19.8 µM (active) in experiment [12]; 19.1 µM (active) and 20.3 µM (active) in [13]; 12.5 µM (active) in experiment [14]; 15.6 µM (active) and 15.8 µM (active) in experiment [15]. Besides, the AC50 in experiment [17] was 4.71 µM (active) and 4.54 µM (active); in experiment [18], 20.6 µM (active) and 20.1 µM (active). For the same compound, the outcome in experiment [11], in experiment [14] and in experiment [16] was inactive.

In the case of `CC(=O)[C@H]1[C@H](C#N)C[C@H]2[C@@H]3CC=C4C[C@@H](O)CC[C@]4(C)[C@H]3CC[C@@]21C`, the result in [1] and in [9] was inactive.
